{"source": "PubChem BioAssay AID868", "about": "(SRMLSC, 2007)", "note": "Screen size: about 190,000 compounds; about 3,500 (1.8%) were called active. The full list was thinned out, with actives kept by preference. A number with no mark means an inactive call.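 How the source made its calls: active means inhibition above a set limit, 3 SD over mean compound inhibition (cut at about 8.4% in these data); inactive means the rest.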"}
{"test": "inhibitors of the yeast RAM network, primary screen, dse1pr::URA3 reporter, 5-FOA selection (AID 868);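 further: 0% = DMSO-only wells with no growth and 100% = 10 µM 1-NA-PP1 full growth; inhibition rescues growth on 5-FOA so higher OD means more RAM inhibition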", "details": "S. cerevisiae dse1pr::URA3 reporter, 5-FOA growth OD615, 2 d; at 50 µM; hits give high values"}
{"smiles": "COC(=O)N1C(c2ccccc2)C1c1ccccc1", "note": "(stereo not given)", "inhibition": "0.12%"}
{"smiles": "NC(=O)Cn1cc(C(=O)c2ccccc2F)c2ccccc21", "inhibition": "4.57%"}
{"smiles": "CC1CCCCN1Cc1cccnc1", "note": "(stereo not given)", "inhibition": "1.23%"}
{"smiles": "O=C(Nc1cccc(OC(=O)N2CCCCC2)c1)N1CCOCC1", "inhibition": "-1.26%"}
{"smiles": "CC(=O)Nc1ccccc1C(=O)OCC(=O)c1cccc2ccccc12", "inhibition": "9.49% (active)"}
{"smiles": "O=C(NC(c1ccc(Cl)cc1)P(=O)(Oc1ccccc1)Oc1ccccc1)OCc1ccccc1", "note": "(stereo not given)", "inhibition": "11.3% (active)"}
{"smiles": "OCC#CC[N+]1(CC#Cc2ccccc2)CCCC1", "inhibition": "2.58%"}
{"smiles": "O=C(Nc1cccc2ccccc12)N1CCC2(CC1)OCCO2", "inhibition": "1.87%"}
{"smiles": "CN(C)P(=S)(Nc1ccccc1)C(Cl)(Cl)Cl", "note": "(stereo not given)", "inhibition": "1.76%"}
{"smiles": "O=C(CCNS(=O)(=O)c1ccccc1)Nc1ccc(Cl)cc1C(=O)c1ccccc1", "inhibition": "2.12%"}
{"smiles": "Cc1ccc(-c2nn(CCC#N)cc2C(=O)O)cc1C", "inhibition": "-0.13%"}
{"smiles": "CC(Cc1cccs1)NCc1ccc(Cl)cc1", "note": "(stereo not given)", "inhibition": "1.87%"}
{"smiles": "O=C(COC(=O)c1ccccc1)Nc1ccc(Cl)cc1C(=O)c1ccccc1", "inhibition": "8.43% (active)"}
{"smiles": "CCOC(=O)C1SC2(C(F)(F)C(F)F)CC1(O)c1c(c(OC)c3occc3c1OC)O2", "note": "(stereo not given)", "inhibition": "9.36% (active)"}
{"smiles": "COc1ccc(NC(=O)N2CCC3(CC2)OCCO3)c(OC)c1", "inhibition": "4.37%"}
{"smiles": "Cc1ccc(-c2cc(C(=O)N3CCC4(CC3)OCCO4)no2)cc1", "inhibition": "-1.75%"}
{"smiles": "C=CCN(CC=C)C(=O)Nc1ccc(OCC)cc1", "inhibition": "1.22%"}
{"smiles": "CC1=CC(=Cc2sc3ccccc3[n+]2C)C=C(C)O1", "inhibition": "0.13%"}
{"smiles": "Cc1ccnc(-n2c(C)cc(/C=C3\\C(=O)NC(=S)N(C)C3=O)c2C)c1", "inhibition": "1.13%"}
{"smiles": "CN1CCN(C(=S)SCC(=O)Nc2ccc(Cl)cc2C(=O)c2ccccc2)CC1", "inhibition": "-0.25%"}
